# Only some compounds are listed: those with a hit (about 3.5% of all), similar ones and a draw of the others.
# MITF primary = MITF inhibitors, primary screen, biochemical, AlphaScreen, human | inhibition, % at 2.6 µM | AlphaScreen MITF homodimerization, bead proximity signal | hit rate 0.91% among 650,000; in the data active = inhibition above about 50%;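 also: 0% = vehicle wells with protein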
# Target sequence (O75030 whole entry, looked up): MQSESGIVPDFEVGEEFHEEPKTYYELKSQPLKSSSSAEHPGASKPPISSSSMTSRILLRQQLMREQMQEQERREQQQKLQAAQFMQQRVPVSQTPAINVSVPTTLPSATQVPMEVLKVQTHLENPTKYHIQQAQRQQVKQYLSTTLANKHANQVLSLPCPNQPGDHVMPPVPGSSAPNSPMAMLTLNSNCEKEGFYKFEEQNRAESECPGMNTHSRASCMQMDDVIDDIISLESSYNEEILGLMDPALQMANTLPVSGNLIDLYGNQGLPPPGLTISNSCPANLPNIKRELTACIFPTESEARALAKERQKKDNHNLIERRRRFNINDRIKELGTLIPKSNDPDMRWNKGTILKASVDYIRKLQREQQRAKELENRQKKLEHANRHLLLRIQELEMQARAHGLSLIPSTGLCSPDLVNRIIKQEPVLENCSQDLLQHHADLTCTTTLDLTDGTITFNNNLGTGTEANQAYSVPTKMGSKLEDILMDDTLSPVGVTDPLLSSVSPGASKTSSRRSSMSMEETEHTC
# FBW7 act = FBW7 E3 ligase activators, primary screen, biochemical, AlphaScreen, human. F-box/WD repeat-containing protein 7 (Homo sapiens), Q969H0. AID 1259310, 2017. AlphaScreen FBW7–phospho-cyclin E peptide binding, activator screen. normalized activity (activation), % at 26.1 µM. hit rate 0.13% among 650,000; in the data active = normalized activity above about 1.9%;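 also: purified mutant Fbw7 with reduced substrate affinity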
# GPR151 activ = activators of human GPR151, primary screen, cell-based, PathHunter beta-arrestin, luminescence; G-protein coupled receptor 151 (Homo sapiens), Q8TDV0; PathHunter beta-arrestin GPR151 cells; activation, % at 11.2 µM; hit rate 1% among 650,000; AID 1508602, 2020; in the data active = activation above about 4.9%;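 also: 0% = median of compound wells and 100% = cells with positive control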
# TEAD-YAP inh = TEAD-YAP interaction inhibition, primary screen, TEAD-YAP interaction inhibitor project, luminescence, HEK-TIYL cells; hit rate 1.4% among 640,000; AID 1259422, 2018; TEAD-Gal4/YAP UAS-luciferase luminescence; inhibition, % at 9.12 µM; in the data active = inhibition above about 32%;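 also: 0% = median of test compound wells and 100% = reference inhibitor wells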
# An asterisk follows results filed as active.
SMILES,MITF primary,FBW7 act,GPR151 activ,TEAD-YAP inh
COC(=O)Cn1c(=NC(=O)Cn2c(=O)oc3ccccc32)sc2ccccc21,0.9,0.1,-0.5,-9.8
COc1ccc(O)c(/C=N/NC(=O)c2cccc(Br)c2)c1,14.7,-0.1,-0.5,57.9*
O=C(NCCc1nnc2n1CCN(Cc1ccc3ccccc3c1)CC2)C1CCOCC1,-12.3,0.1,-0.4,4.9
N/C(=N\OC(=O)c1ccccc1Br)c1ccccn1,15.4,0.2,-7.4,66.3*
O=C(NNC(=S)NCC1CCCO1)C(Sc1ccccc1)c1ccccc1 (configuration not stated),1.6,2.2*,1.2,0.9
CC(=O)Oc1ccc2c(=O)c(-c3cc4ccccc4o3)coc2c1,8.1,-0.1,-6.3,8.1
Cc1[nH]c2ccccc2c1/C=N/NC(=O)c1ccccc1O,14.8,0.1,0.1,-9.6
COc1ccc(Cl)cc1NC(=O)CN1C(=O)CC(c2ccco2)Sc2ccccc21 (configuration not stated),-2.8,0.0,-1.2,45.2*
C/C(=N\NC(=O)c1ccc(Br)cc1)c1ccc(F)cc1,7.6,0.9,1.8,6.9
CCc1ccc(OCC(=O)Nc2nccs2)c(Br)c1,9.2,0.4,-7.7,95.0*
COc1ccccc1-c1c2cc(O)c(=O)cc-2oc2cc(O)c(O)cc12,104.0*,-0.3,-0.9,7.7
COCCn1c(Cc2ccccc2)nnc1SCC(=O)NC(C)(C)C,-13.1,0.0,0.0,58.9*
O=C(c1ccccn1)N1CCN(C(=O)c2ccccn2)CC1,-11.1,0.0,-0.3,2.2
Cc1ccc(/C=C2\SC(=S)N(/N=C/c3cc([N+](=O)[O-])ccc3O)C2=O)o1,74.3*,-0.6,-0.4,2.9
COc1cc(C)ccc1OCc1cc(C(=O)N2CCCCCC2)no1,2.5,0.0,-0.4,-9.5
COc1ccc(C2=NN(C(=O)CSc3nnc(CNC(=O)COc4ccccc4)n3C)C(c3cccc(OC)c3OC)C2)cc1 (configuration not stated),-1.9,-0.1,-0.3,10.3
CCOc1cc(C=C2C(=O)NC(=O)NC2=O)cc(Br)c1O,7.5,-0.3,-0.3,1.3
O=C(NCc1ccncc1)c1ccc(OC2CCN(Cc3cc4ccccc4o3)CC2)cc1,2.6,-0.1,2.9,44.9*
Cc1cccc(NC(=O)Cn2c(C)cc(=O)c3ccccc32)c1,6.7,0.0,-1.7,41.2*
Oc1ccccc1CNc1ccc(F)c(F)c1,13.7,0.0,1.8,1.2
O=C(CN1C(=O)CSC1=O)c1ccc(Cl)cc1,-6.3,-0.1,0.7,0.3
Cc1ccc(Nc2ccc3nonc3c2[N+](=O)[O-])c(C)c1,16.2,2.5*,1.6,-7.1
O=C(NCCN1CCOCC1)c1cccc(-n2ncc3ccc(N4CCOCC4)cc32)c1,-4.9,-0.6,0.7,-5.2
Cc1ccnc(NC(c2cccnc2)c2ccc3cccnc3c2O)c1 (configuration not stated),65.5*,-0.3,0.2,20.1
CCOc1cc(C2Nc3ccc(C(=O)c4ccccc4)cc3NC3=C2C(=O)CC(C)(C)C3)ccc1O (configuration not stated),4.0,0.4,-1.0,45.2*
SMILES,MITF primary,FBW7 act,GPR151 activ,TEAD-YAP inh
CC(C)CCN1C(=O)CCc2cc(NC(=O)NCc3ccc(F)cc3)ccc21,-0.1,0.1,1.3,2.9
Cc1cc(-c2cncnc2C2CCN(C(=O)c3cnsc3)CC2)on1,11.3,0.2,1.3,1.9
[O-][n+]1onc2cc(Cl)c(Cl)cc21,3.0,0.1,1.7,-40.1
Oc1c(C(c2ccccc2Cl)N2CCCCC2)ccc2cccnc12 (configuration not stated),26.3,-0.9,-0.6,87.5*
CN(Cc1ccccc1)C(=O)Cn1cnc2scc(-c3ccccc3)c2c1=O,5.6,0.3,2.8,32.1*
Cc1c2c(=O)n(-c3nc4ccccc4s3)[nH]c2cc(=O)n1Cc1ccccc1,71.5*,-0.1,1.4,-3.0
Cc1ccccc1-c1nc2cc(NC(=O)C(C)C)ccc2o1,4.3,0.0,1.0,66.0*
CSc1ccc(CNc2ncc(-c3cccc([N+](=O)[O-])c3)n2C)cc1,49.7,0.3,0.5,-1.9
CCNC(=O)/C(C#N)=C/c1c(Oc2cccc(C)c2C)nc2c(C)cccn2c1=O,2.8,0.0,-0.2,35.3*
Cc1ccc(-c2cn3c4ccccc4nc3n2CCN2CCN(C)CC2)cc1,0.6,0.1,-0.1,-10.5
Cc1ccc(/C=N/NC(=O)CNc2ccccc2C)cc1,-15.3,0.0,-1.2,44.3*
COCCN(C1CCN(C(=O)c2ccc(Cl)nc2)CC1)S(=O)(=O)c1ccccc1,20.4,0.7,3.2,7.9
COCCCN1C(=O)C2C(C(=O)Nc3cccc(C)c3)C3C=CC2(O3)C1C(=O)NC1CCCCC1C (configuration not stated),0.7,-0.1,3.2,6.1
COCC(=O)NNC(=S)NC(C)c1ccccc1 (configuration not stated),-14.4,-0.1,-0.4,3.2
CN(C)C(CNCC(=O)Nc1ccc2c(c1)CCC2)c1ccccc1 (configuration not stated),45.9,-0.4,-1.5,-1.9
Fc1ccc(C2=NNC(=NC3CC3)SC2)cc1F,2.7,-0.4,-7.4,64.6*
COc1cc(C(=O)/C=C/Nc2ccc(I)cc2)cc(OC)c1OC,-1.2,-0.1,1.5,35.5*
CSc1ccc(CN2CCN(C(=O)c3ccc(-c4ccccc4)cc3)CC2)cc1,0.7,0.0,0.0,6.9
O=C1CCCC2=C1C(c1ccc(O)c(Br)c1)C1=C(CCCC1=O)O2,16.7,0.3,0.1,44.7*
COCCN=c1scc(-c2ccco2)n1/N=C/c1ccc(O)c(O)c1O,41.1,-0.5,0.3,-9.2
COc1ccc2[nH]c3c(c2c1)CCNC3=O,-2.9,0.0,1.0,45.9*
COc1ccc(/C=C2\SC(=O)N(CCCC(=O)Nc3ccc(C(=O)O)cc3)C2=O)cc1,14.0,0.0,-1.0,87.6*
O=c1c(-c2cc3ccccc3o2)coc2cc(O)ccc12,1.4,-0.1,-8.2,36.1*
CC(=O)c1ccc(NC2=C(Cl)C(=O)c3ccccc3C2=O)cc1,2.3,0.2,-0.8,48.9*
O=C1CCCN1CCCNc1nc(N2CCN(c3ccccn3)CC2)nc2c1ncn2-c1ccccc1,-12.9,0.0,-1.3,55.7*
Cc1c(C(=O)C(=O)N2CC=C(c3ccccc3)CC2)c2ccccc2n1C,-1.5,-0.1,-1.7,52.5*
C/C(=N\NC(=O)c1cc(-c2ccncc2)nc2ccccc12)c1ccc(-n2ccnc2)cc1,-11.4,-0.1,1.2,42.8*
COc1ccc(OCCn2c(-c3ccc(Cl)cc3)nc3ccccc3c2=O)cc1,-2.9,0.0,-1.1,-10.3

# Screening results from PubChem.
